Data on 13 compounds can be found in PMC6792352, “Limited Chemical Structural Diversity Found to Modulate Thyroid Hormone Receptor in the Tox21 Chemical Library” (Environmental Health Perspectives, 2019).

The structures appear in SMILES notation. Counter-ions that a name gives are not always drawn.

The subject of the experiment is thyroid hormone receptor (endogenous TRα and TRβ). More on the design: species or system GH3-TRE-Luc (rat pituitary); GH3-TRE-Luc luciferase reporter, antagonist mode against 1 nM T3, loss of signal, qHTS. The settings on record: read-out: Average AC50 (uM) GH3-TRE-Antag, antagonist mode, 1 nM T3, no GH3 cytotoxicity hit.
With `O=c1c(-c2ccc(O)cc2)coc2cc(O)ccc12` [Daidzein], the AC50 (as a rule, the midpoint of the concentration-response curve, whichever way the signal moves) turned out to be 87.6 µM.
Consider `CC1(C)S[C@@H]2[C@H](NC(=O)[C@H](N)c3ccccc3)C(=O)N2[C@H]1C(=O)OC1OC(=O)c2ccccc21` (stereo partly shown) [Talampicillin hydrochloride], for which the AC50 is above 20 µM.
As for `CCCN(CC)CC1COC2(CCC(C(C)(C)C)CC2)O1` (stereo not shown) [Spiroxamine], the AC50 was determined as 66.6 µM.
For `O=C(O)COc1cc(Cl)c(Cl)cc1Cl` [2,4,5-Trichlorophenoxyacetic acid], the AC50 was determined as 70.6 µM.
Regarding `O=C(O)c1cccnc1Nc1cccc(C(F)(F)F)c1` [Niflumic acid], the AC50 is 20.3 µM.
Consider `O=c1oc2ccccc2c(O)c1C1CCCc2ccccc21` (stereo not shown) [Coumatetralyl], for which the AC50 was above 90 µM.
Take `CCCCCc1ccc(N)cc1` [4-Pentylaniline]: the AC50 was determined as 47.1 µM.
Under `CCCC(=O)OC[C@@H](OC(=O)CCC)[C@@H](OC(=O)CCC)[C@H](Cn1c2nc(=O)[nH]c(=O)c-2nc2cc(C)c(C)cc21)OC(=O)CCC` [Riboflavin tetrabutyrate] stands 42 µM; under `COc1ccc(CN(CCN(C)C)c2ccccn2)cc1` [Pyrilamine maleate], 32.2 µM; under `O=c1[nH]c2ccc([S+]([O-])CCN3CCC(Cc4ccc(F)cc4)CC3)cc2o1` (stereo not shown) [Besonprodil], 75.9 µM.
In the case of `COc1cc(NC(=O)CC(C)=O)c(OC)cc1Cl` [4'-Chloro-2',5'-dimethoxyacetoacetanilide], the half-maximal activity concentration (AC50) was above 90 µM.
Regarding `CCOC(CN1CCN(CC(C)C(=O)c2ccccc2)CC1)c1ccccc1` (stereo not shown) [Eprazinone dihydrochloride], the AC50 was 32.1 µM.
For the compound `C[C@@H]1C[C@H]2[C@@H]3C[C@H](F)C4=CC(=O)C=C[C@]4(C)[C@@]3(F)[C@@H](O)C[C@]2(C)[C@@]1(O)C(=O)COC(=O)C(C)(C)C` [Flumethasone pivalate], the AC50 came to 26.2 µM.
